Bioassay records deposited in PubChem by Sanford-Burnham Center for Chemical Genomics.
Rows were chosen to be rich in hits. Some 31% of all compounds tested hit in one or more screens of this group.
CYP2C19 inhib – blocks human cytochrome P450 2C19 | 96,000 tested, 21% active | AID 778 | inhibition, % at 5 µM | CYP2C19 Supersomes, luciferin-H EGE luminescence, 30 min | P33261;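 active = CYP2C19 inhibition above a set limit at 5 µM in the primary screen, cut at about 50% in these data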
CYP2C19 act – cytochrome P450 2C19 (human) activation; recombinant CYP2C19, luciferin-H EGE luminescence; hits give high values; 0 = fully inhibited enzyme, 1 = untreated enzyme; P33261; activation factor at 5 µM; 96,000 tested, under 10 active; AID 1025;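 active = activation factor of at least 2 at 5 µM in the primary screen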
CYP2C9 inhib – human CYP2C9 inhibition. AID 777. 96,000 tested, 20% active. P11712. CYP2C9 Supersomes, luciferin-H conversion, luminescence. inhibition, % at 5 µM;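 active = blocking of liver enzyme CYP2C9 beyond about 50% at 5 µM, limit read from the data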
Target sequence (P11712 whole entry, looked up): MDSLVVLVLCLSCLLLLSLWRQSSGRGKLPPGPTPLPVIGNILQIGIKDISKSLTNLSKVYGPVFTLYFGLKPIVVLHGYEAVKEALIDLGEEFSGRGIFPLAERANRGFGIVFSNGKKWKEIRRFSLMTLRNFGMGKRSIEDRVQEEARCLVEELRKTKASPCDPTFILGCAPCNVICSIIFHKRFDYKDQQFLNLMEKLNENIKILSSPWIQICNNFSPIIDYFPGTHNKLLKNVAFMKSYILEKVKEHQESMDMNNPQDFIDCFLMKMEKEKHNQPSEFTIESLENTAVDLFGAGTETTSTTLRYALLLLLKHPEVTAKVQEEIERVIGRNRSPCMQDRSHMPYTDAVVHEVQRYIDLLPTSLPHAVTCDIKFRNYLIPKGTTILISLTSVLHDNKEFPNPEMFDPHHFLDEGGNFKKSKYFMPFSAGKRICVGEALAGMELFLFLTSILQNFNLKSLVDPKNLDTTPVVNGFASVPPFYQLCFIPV
PLAP activator – activates human placental alkaline phosphatase; P05187; purified PLAP enzyme, luminescent substrate read-out; hits give high values; activation fold at 20 µM; 96,000 tested, 1.2% active; AID 696; in the data active = activation fold above about 2
CYP2C9 act – increases human cytochrome P450 2C9 activity. recombinant CYP2C9, luciferin-H conversion, luminescence; hits give high values; factor 1 = untreated enzyme, 0 = blocked. activation factor at 5 µM. 96,000 tested, 1.4% active. AID 1024;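 active = activation factor of 2 or more for CYP2C9 at a 5 µM dose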
A number is an active result; n = inactive; x = no result shown.

SMILES	CYP2C19 inhib	CYP2C19 act	CYP2C9 inhib	PLAP activator	CYP2C9 act
O=C(Cn1cc(C(=S)N2CCOCC2)c2ccccc21)N1CCOCC1	n	n	n	n	n
CCC/C(O)=C1\C(=O)CCCC1=NC(C)C(=O)O (stereo not drawn)	n	n	n	n	n
COc1cccc(CN(C)CC(=O)NC(=O)NCc2ccco2)c1	58.1	n	n	n	n
Cc1csc2ncc(C(=O)N3CCCc4ccccc43)c(=O)n12	n	n	n	n	n
Cc1ccc(Oc2ccc(Cl)cc2NC(=O)c2cnccn2)cc1	n	n	56	n	n
C=CCn1c(SCC(=O)Nc2ccccc2)nnc1-c1cccc(S(=O)(=O)N2CCOCC2)c1	66.5	n	54.7	n	n
Cc1ccc(/C=N/NC(=O)CSc2nc3ccccc3n2C)s1	n	n	n	n	n
O=C(c1cc2c(s1)-c1ccccc1OC2)N1CCCC1	n	n	n	n	n
CC1CN=C(N(C(=O)Nc2ccccc2)c2ccc(S(=O)(=O)N3CCOCC3)cc2)S1 (stereo not drawn)	n	n	n	n	n
CC(C)(C)NC(=O)CC(c1ccccc1)c1ccccc1O (stereo not drawn)	90	n	96	n	n
Cc1ccsc1/C=N/N1CCN(c2ccccc2)CC1	n	n	n	n	2.1
COc1nc(OC/C(N)=N/O)nc(N2CCOCC2)n1	n	n	n	n	n
CCCCCCCCOC(=O)CCn1[nH]c(=O)c2ccccc2c1=O	61.2	n	66.0	n	n
CCCc1nc(NC(C)=O)c(C#N)c(-c2ccco2)c1CC	n	n	n	n	n
COc1ccc2[nH]c(C(=O)O)c(NS(=O)(=O)c3ccc(Cl)s3)c2c1	79	n	99	2.2	n
O=C1C2C3CCCC3=C3CCCC3C2C(=O)N1c1ccc(Cl)cc1 (stereo not drawn)	75.4	n	53.7	n	n
CNC(=O)CSc1nnc(-c2ccc(S(=O)(=O)N3CCCC3)cc2)n1-c1cccc(C)c1C	n	n	88	n	n
O=C(NC1CCCCC1)C(c1ccccc1)N(C(=O)Cc1ccsc1)c1ccccc1 (stereo not drawn)	n	n	n	n	n
COc1ccccc1N1CCN(C(=O)c2ccc(C(C)(C)C)cc2)CC1	75	n	91	n	n
O=C(OCCNC(=O)c1cc2ccccc2oc1=O)c1cccnc1	n	n	n	n	n
O=S(=O)(c1cccc(-c2nc3ccccc3s2)c1)N1CCOCC1	n	n	n	n	n
CCN(CC(=O)N1CCOCC1)S(=O)(=O)c1ccc(C)cc1	n	n	n	n	n
CCN(CC)/C(=N/S(=O)(=O)c1ccc(C)cc1)c1ccccc1	57	n	n	n	n
CC1=C(C(=O)Nc2ccccc2)C(c2ccc(O)cc2)N2C(=O)CSC2=N1 (stereo not drawn)	n	n	n	n	n
Cc1nnc(N2CCN(Cc3ccccc3)CC2)[nH]c1=O	n	n	n	n	n
SMILES	CYP2C19 inhib	CYP2C19 act	CYP2C9 inhib	PLAP activator	CYP2C9 act
Cc1ccc(-n2c(-c3ccccc3)cc(=O)nc2C)cc1	x	x	n	n	n
CC(C)(C)n1nc2c(c1NC(=O)c1ccc(Br)o1)CS(=O)C2 (stereo not drawn)	n	n	n	n	n
Cc1cc(Cl)c(S(=O)(=O)N2CCSCC2)cc1OCC(N)=O	n	n	n	n	3
CCC(C)(C(=O)NC1CCCC1)N(C(=O)c1cnccn1)c1c(C)n(C)n(-c2ccccc2)c1=O (stereo not drawn)	n	n	n	n	n
CCCS(=O)(=O)N1CCCC(C(=O)NCCCN2CCN(c3ccc(F)cc3)CC2)C1 (stereo not drawn)	n	n	n	n	2.7
O=C(Cc1cccs1)Nc1ccc(-c2nc3ccccc3[nH]2)cc1	n	n	n	n	n
COC(=O)c1cn(CCOc2ccccc2)c2ccccc12	96.2	n	97.2	n	n
COc1ccc(-c2n[nH]c(C)c2-c2cc(OC)ccc2O)cc1	100.4	n	91.3	2	n
CCOC(=O)CCC(NC(=O)c1ccc(NCN2C(=O)c3ccccc3C2=O)cc1)C(=O)OCC (stereo not drawn)	n	n	55	n	n
Nc1nc2n(n1)C(c1ccccc1Cl)CC(c1ccc(F)cc1)N2 (stereo not drawn)	73.0	n	n	n	n
O=C(Nc1ccc2c(c1)OCO2)C1CCCCN1S(=O)(=O)c1ccc(F)cc1 (stereo not drawn)	100	n	63	n	n
Nc1ccc(SC(F)(F)F)cc1C(=O)c1ccccc1	n	n	n	n	n
COc1ccc(N2CCN(C(CNS(=O)(=O)c3cccs3)c3cccnc3)CC2)cc1 (stereo not drawn)	69.4	n	55.8	n	n
CCC(CC)C(=O)Nc1nc(-c2ccc3c(c2)CCN3C(=O)C2CC2)c(C)s1	n	n	80.8	n	n
CS(=O)(=O)N1CCN(C(=O)C(Sc2ccccc2)c2ccccc2)CC1 (stereo not drawn)	70.9	n	n	n	n
Fc1ccc(NC(=S)Nc2ccc(F)c(Cl)c2)cc1Cl	98	n	86	n	n
CC(C)Oc1ccccc1C1Nc2ccccc2C(=O)N1c1ccc2c(c1)OCCO2 (stereo not drawn)	95	n	96	n	n
CCOC(=O)C(=O)Nc1ccccc1C(=O)NC(C)C	n	n	n	n	n
COc1ccc(S(=O)(=O)Nc2cc(Sc3ncn[nH]3)c(O)c3ccccc23)cc1	97.3	n	93.9	n	n
Cc1nn(C(=O)c2ccco2)c(C)c1Sc1ccccc1	n	n	n	n	n
Cc1c(C(=O)NCC2COc3ccccc3O2)oc2ccc(S(=O)(=O)N3CCOCC3)cc12 (stereo not drawn)	n	n	55.8	n	n
Cc1cc(=O)[nH]c(SCc2cc(=O)n3nc(C)sc3n2)n1	n	n	n	n	n
CCC(CC)c1nnc(NC(=O)c2nc3nc(C)cc(C)n3n2)s1	n	n	n	n	n
CC(C(=O)N1CCN(c2ccc(Cl)cc2)CC1)c1ncc(C(F)(F)F)cc1Cl (stereo not drawn)	52.2	n	n	n	n
COC(=O)c1cc(C#N)c(NCc2ccccc2)nc1C	n	n	n	n	n
SMILES	CYP2C19 inhib	CYP2C19 act	CYP2C9 inhib	PLAP activator	CYP2C9 act
COc1ccc(-c2nc(CSCC(=O)N3CCc4ccccc43)c(C)o2)cc1OC	n	n	n	n	n
Cc1c(C(=O)N2CC(C)OC(C)C2)oc2ccccc12 (stereo not drawn)	n	n	n	n	n
CC(=O)c1c(C)oc2ccc(O)c(CN3CCOCC3)c12	n	n	n	n	n
CC(C)Oc1ccccc1C1CC(=O)Nc2cc3c(cc21)OCCO3 (stereo not drawn)	96	n	96	n	n
CCCN(CCC)CCSc1nc(O)c(C(C)C)c(=O)[nH]1	n	n	n	n	n
Cc1cccnc1Nc1nc(-c2ccc(O)cc2)cs1	88.1	n	63.1	n	n
COC(=O)c1ccc(CNC(=O)CSc2nnc(COc3ccccc3)n2C)o1	n	n	n	n	n
Cc1ccccc1Cn1cc(NC(=O)COc2ccccc2)cn1	n	n	n	n	n
CN(C)CCNc1oc(-c2ccccc2F)nc1C#N	n	n	n	n	n
O=C(Nc1ccc2nc(-c3ccc(Br)o3)[nH]c2c1)c1cccs1	n	n	67	n	n
